Laboratory results reported in the OligoGym collection.

The sequences below were run against MLL (assay: pooled miR-30 sensor sort-seq; sequence = guide strand). Details: shRNA.
Also: reference of the scale not given here.

Sequence	sensor-assay potency score (higher = more potent)
TTACTCTTCTCAATCTTGCAGA	0.352
TTAAAGTCCACTCTGATCCTGT	0.574
TTCTGCTTCACAATCCTCCTTA	0.726
TAAGACATGATCAACTACTTTG	-0.602
TTCTGTTGTAGGCAGCTGCTGA	-0.148
TCGGTGTAGACTCTAATCGGGC	-1.36
TATACTTTTAGAATCTTTCTTC	0.988
TATCTCTGGAACTAGATCCCAT	0.126
TTTGCTTAGAACTATTGCCATT	-1.46
TTGTTTAAGACTCTTACTCTTC	-0.426
TTTTCGTCGTTCTAGATCCAAA	-1.11

What follows are sequences tested against MMADHC in the same assay as above. Details: shRNA.

Sequence	sensor-assay potency score (higher = more potent)
TTGTGTTACAGTCAGAATCATT	-1.32
TTCGAGAGCATATATCTGGAGG	-0.923
TGAGGTGACAATCAAAACCTAT	-0.635
TTCTTCTGTGAAGCAGTCCCAT	-0.488
TGTATTGCACACTCTACTCTGG	0.407
TTTTCTAAGAGCACTTCTCTTT	-0.6
TAATTTCTTGTTCAACAGGTGC	-0.82
TTTCTTGTTCAACAGGTGCATC	-1.26
TTTCACTTGATAAAGGTTCTGC	0.549
